RGS4 inhibitor = blocks human RGS4-accelerated GTP hydrolysis; hit rate 0.039% among 390,000; Transcreener GDP fluorescence polarization, RGS4-accelerated GTP hydrolysis; AID 504845; P49798; Potency, µM (doses to about 114 µM), inactives show at the highest dose activity change, negative = inhibition, hits mostly inhibitors; active = well fitted inhibition curve with a large enough effect; inconclusive = small, poorly fitted or top-dose-only effect; inactive = no such curve, though single readings can be large or run the other way; also: potency is read from the fitted curve at half-maximal effect; % is scaled to controls: 0 for no effect and ±100 for the full control effect; nearly all actives have a fitted effect of over 75% in size
Target sequence (P49798 whole entry, looked up): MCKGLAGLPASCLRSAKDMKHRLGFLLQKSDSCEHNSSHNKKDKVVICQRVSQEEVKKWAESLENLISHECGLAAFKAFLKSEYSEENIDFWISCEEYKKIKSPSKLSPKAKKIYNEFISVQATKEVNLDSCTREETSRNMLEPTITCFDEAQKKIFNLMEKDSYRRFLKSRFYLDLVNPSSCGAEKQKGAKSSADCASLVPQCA
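MLSMR compounds (23 nl, pin-transferred) preincubated 10 min at room temperature with a 500nM (2x) first reagent, then RGS4 at 900nM (2x) plus Transcreener GDP mix added; fluorescence polarization (620/688 nm) read before and after 90 min at 30 °C.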
DRD3 antagonist = blocks the human D3 dopamine receptor. max response, negative = inhibition, %. hit rate 2.5% among 360,000. D3R cells, DiscoveRx beta-arrestin luminescence, antagonist mode; hits give low values. P35462. AID 652054; in the data active = max response below about -50%; inconclusive = no clear call, values can overlap the other calls; also: % is scaled to controls: 0 for no effect and ±100 for the full control effect
Target sequence (P35462 whole entry, looked up): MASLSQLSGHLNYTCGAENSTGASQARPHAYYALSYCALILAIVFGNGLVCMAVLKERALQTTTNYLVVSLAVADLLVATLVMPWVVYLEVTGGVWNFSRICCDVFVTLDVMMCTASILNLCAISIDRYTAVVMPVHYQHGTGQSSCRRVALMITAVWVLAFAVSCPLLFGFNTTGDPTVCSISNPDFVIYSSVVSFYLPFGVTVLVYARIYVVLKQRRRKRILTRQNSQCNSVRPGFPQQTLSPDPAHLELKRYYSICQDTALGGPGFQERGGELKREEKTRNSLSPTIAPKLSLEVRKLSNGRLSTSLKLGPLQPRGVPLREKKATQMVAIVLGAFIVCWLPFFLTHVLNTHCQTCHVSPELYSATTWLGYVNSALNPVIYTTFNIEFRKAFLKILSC
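Cells expressing the human receptor were seeded at 1500 cells/well, incubated overnight at 37 degrees C in 5% CO2, then exposed to library compounds with dopamine controls for 90 minutes at 37 degrees C before luminescent detection.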
uPA generation = blocks generation of uPA at the cell surface | cell surface uPA generation assay, qHTS | Potency, µM (highest dose often 38.3 µM), for the others: at the top dose activity change, negative = inhibition, hits mostly inhibitors | hit rate 0.31% among 330,000 | AID 540303; active = well fitted inhibition curve with a large enough effect; inconclusive = small, poorly fitted or top-dose-only effect; inactive = no such curve, though single readings can be large or run the other way; tested in mouse RAW 264.7 cells; also: potency is read from the fitted curve at half-maximal effect; % is scaled to controls: 0 for no effect and ±100 for the full control effect; nearly all actives have a fitted effect of over 55% in size
D3 ag = agonists of human D3 dopamine receptor; D3R DiscoveRx beta-arrestin cells, luminescence, 90 min; max activation, %; hit rate 0.58% among 410,000; AID 652048; in the data active = max activation above about 30%; also: 0% is about no effect
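Cells at 1500/well, incubated overnight, then treated with pinned compounds (dopamine as control) for 90 min at 37 degrees C. DiscoveRx reagent added for 30 - 60 minutes at room temperature; luminescence read.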
The depositor's hits bear a star; ? = inconclusive; . = no result shown; ! = not confirmed by another sample; [ ] = remark or other dose. Sampled rows, rich in hits. Any-hit rate of the full collection: about 3.1%.

SMILES	RGS4 inhibitor	DRD3 antagonist	uPA generation	D3 ag
O=c1[nH]c(=O)n(Cc2ccco2)c2c1C(C(F)(F)F)(C(F)(F)F)N=C(c1ccc(F)cc1)N2	-9%	48	.	56*
COc1ccc(OC)c(NC(=O)C(C)n2c(=O)c(-c3ccccc3NC(C)=O)nc3ccccc32)c1 (configuration not stated)	-12%	.	.	-12
CC(=O)Nc1nc(C)c(-c2csc(Nc3cccc(C(C)=O)c3)n2)s1	-16%	50	11µM*	5
O=S1(=O)Nc2c(ccc3cccnc23)-c2ccccc21	-29%	-137*	?	-38
O=C(Nc1c(-c2ccc3c(c2)OCO3)[nH][nH]c1=O)c1ccccc1	.	-92*	.	-8
CCOC(=O)C1CCN(Cc2cc(C(C)C)c(O)c(C(C)C)c2)CC1	22%	-69*	-10%	-15
COc1cc2c(cc1OC)C(c1cc3cc(C)ccc3[nH]c1=O)N(C(=O)c1ccco1)CC2 (configuration not stated)	-23%	10	-18%	37*
COc1ccc(Nc2nnc(-c3ccc(C)c(S(=O)(=O)NCc4nc5ccccc5[nH]4)c3)c3ccccc23)cc1	1%	.	.	-16
O=c1oc2cc(Oc3c([N+](=O)[O-])cc(C(F)(F)F)cc3[N+](=O)[O-])ccc2c2c1CCCC2	-8%	-90*	2%	7
CCOC(=O)c1c(C)oc2nc(C)nc(NCc3ccc(F)cc3)c12	-14%	.	.	13
CC(=O)O[C@@H]1C(=O)O[C@@H]2[C@H]1OC(=O)[C@@H]2OC(C)=O	.	.	.	4
CC(=O)Nc1ccccc1-c1nc2ccccc2n(CC(=O)Nc2ccc(C)c(Cl)c2)c1=O	-15%	.	.	-16
CCN1CCN(CCCOc2ccc(Cl)cc2Br)CC1	-13%[56.9 µM]	?	-1%	-11
c1ccc(CN2CCN(c3nc4ccccc4n4cnnc34)CC2)cc1	-19%	-135*	-6%	-23
COc1cc(/C=c2\sc3n(c2=O)C(c2ccccc2)C(c2ccccc2)=NN=3)ccc1O (configuration not stated)	-32%	-76*	3%	-9
C=C(C)C1CC=C(C)CC1 (configuration not stated)	.	.	.	-8
CC(C)CCNC(=O)c1cccc(-n2cnc3cccnc32)c1	23%	.	.	1
CCOc1ccc(NC(=O)CCS(=O)(=O)c2cc3c4c(c2)CCN4C(=O)CC3)cc1	-13%	.	.	5
O=C(N/N=C/c1cc([N+](=O)[O-])cc([N+](=O)[O-])c1O)C(O)(c1ccccc1)c1ccccc1	-10%	-16	0%	-6
Cc1ccc(N(CC2=NCCN2)c2cccc(O)c2)cc1	-10%[56.9 µM]	-63*!	?	-67
COc1ccc(CNCC(O)COc2ccc3[nH]c(=O)ccc3c2)cc1OC (configuration not stated)	.	.	.	2
CCc1nonc1NC(=O)c1oc2c(C)c(C)ccc2c1C	-7%	-52*	15%	7
Cc1ccc(CNC(=O)c2ccc(Cn3nc(C)c(Cl)c3C)o2)cc1	?	-53*	10%	-12
CCOC(=O)c1c(C)oc2nc(C)nc(N3CCN(c4cccc(C(F)(F)F)c4)CC3)c12	-30%	.	.	5
O=C(O)Cn1c(O)c(C=Nc2ccccc2)sc1=S	-8%	-63*!	1%	0
SMILES	RGS4 inhibitor	DRD3 antagonist	uPA generation	D3 ag
CCOC(=O)c1c(S(=O)(=O)NCC(=O)N(C)Cc2ccccc2)c(C)n(C)c1C	14%	.	.	-3
CCC(=O)NC1Cc2ccccc2C(c2ccccc2)C1 (configuration not stated)	24µM*	.	.	.
CC(C)C(=O)OCc1cc(=O)n2nc(C3CC3)sc2n1	-22%	.	.	-11
CCOC(=O)c1cc2c(=O)n3ccccc3nc2n(Cc2ccco2)c1=NC(=O)c1c(F)cccc1Cl	?	.	.	-6
CCc1nn(CC(=O)NCc2ccc(OC)cc2OC)c(=O)c2cc3c(OC)cccc3n12	11%	.	.	14
CC1(Oc2cccnc2Cl)CCN(Cc2ccc(OC(F)(F)F)cc2)C1 (configuration not stated)	.	0	.	-8
COC(=O)c1sccc1NC(=S)N(C)C1CCCCC1	-24%	20	10%	2
N#CC1=C(SCC(=O)c2ccc(Br)cc2)NC2=C(C(=O)CCC2)C1c1ccco1 (configuration not stated)	-38%	-59*	-12%	1
CCCCSc1nnc2n(-c3cccc(C)c3)c(=O)c3c4c(sc3n12)CCCC4	8%	.	.	-10
Cc1ccc(C(=O)NNC(=S)Nc2cccc3ccccc23)s1	?	-95*	-6%	-3
CC(C)(c1cc(Br)c(O)c(Br)c1)c1cc(Br)c(O)c(Br)c1	16%	0	9%	30*
O=C(COC(=O)Cn1cnc2ccccc21)Nc1cc(S(=O)(=O)N2CCOCC2)ccc1Cl	11%	2	1%	-7
Cc1nc(NCCc2ccc(O)cc2)c2nnn(Cc3ccccc3)c2n1	-6%	-82*	-10%	-14
O=C1C(Cl)=C(NCCc2ccccc2)C(=O)c2ccccc21	?	-71*	-9%	-13
COc1cccc(CN2CCN(C3CCN(c4cccc(C)c4C)CC3)CC2CCO)c1 (configuration not stated)	6%	-4	-10%	29
O=C(CCCc1nc(-c2ccc(Cl)cc2)no1)NCC1CCCO1 (configuration not stated)	-26%	7	-15%	34*
c1ccc(CCCN2CCOCC2)cc1	-10%	-7	0%	-14
Cc1nc(NC(=O)C(C)(C)C)sc1-c1nc(N)sc1-n1cc(-c2ccccc2)nn1	.	10	.	10
CCC(C)c1ccccc1OCCCNC1CCCC1 (configuration not stated)	-19%	-82*	?	-3
O=C(CCOc1ccccc1)Nc1ccccc1[N+](=O)[O-]	8%[11.4 µM]	5	?	4
COc1ccc(-n2nnnc2S(=O)(=O)CC(=O)N2CCCCC2)cc1	-35%	-98*	?	-9
COc1cccc(CN2CCCC(C(=O)Nc3ccc(-c4cscn4)cc3)C2)c1 (configuration not stated)	15%	?	7.1µM*	-35
OCCN1CCN(Cc2cc(Br)cc(Br)c2O)CC1	-22%	-51*	.	-26
CCC(=O)OCCNc1cc(Sc2nc3ccccc3[nH]2)c2nonc2c1[N+](=O)[O-]	?	-116*	-7%	-6
COc1ccc2cc([C@H](C)CO)ccc2c1	.	.	.	-2
O=C(COC(=O)CCc1c[nH]c2ccccc12)NC(c1ccccc1)c1ccccc1	-12%	5	1%	39*
